# According to PubChem BioAssay (NCI):
# The panel holds about 83,000 compounds, 20% with a hit somewhere; the sample as a whole holds those more often.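 Testing used 96-well plates and a 48-hour single-concentration exposure. Example: -40 means 40% of the starting cells died.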 Unmarked numbers belong to inactive results. Active and inactive are the calls of the source. Rule for the calls: active = growth percent below 10; inactive = the rest.
# Assays:
# Experiment in all cases: NCI-60 one-dose screen, 48 h (100 = growth as untreated, 0 = no growth, -100 = all killed)
# Settings in all cases: 10 µM unless noted
# SR leukemia = system: SR leukemia
# RPMI-8226 leukemia = system: RPMI-8226 leukemia
# OVCAR-8 ovarian = system: OVCAR-8 ovarian
# OVCAR-5 ovarian = system: OVCAR-5 ovarian
# OVCAR-4 ovarian = system: OVCAR-4 ovarian
# SK-OV-3 ovarian = system: SK-OV-3 ovarian
# OVCAR-3 ovarian = system: OVCAR-3 ovarian
# NCI/ADR-RES ovarian = system: NCI/ADR-RES ovarian
# HS 578T breast = system: HS 578T breast
# IGROV1 ovarian = system: IGROV1 ovarian
Structure (SMILES),growth (SR leukemia),growth (RPMI-8226 leukemia),growth (OVCAR-8 ovarian),growth (OVCAR-5 ovarian),growth (OVCAR-4 ovarian),growth (SK-OV-3 ovarian),growth (OVCAR-3 ovarian),growth (NCI/ADR-RES ovarian),growth (HS 578T breast),growth (IGROV1 ovarian)
Cc1cc(Cl)ccc1Nc1nc(C(F)(F)F)ccc1C(=O)N/N=C/c1ccc(Cl)cc1,-37.5% (active),-12.7% (active),11.2%,6.57% (active),0.502% (active),-15.4% (active),1.27% (active),4.33% (active),,
O=C(COc1ccc(/C=C2\Oc3ccc4ccccc4c3C2=O)cc1)c1ccc([N+](=O)[O-])cc1,29%,61.9%,91.1%,103%,102%,103%,158%,101%,105%,
O=C(NC1CCS(=O)(=O)C1)c1ccc(C(=O)c2ccccc2)cc1 (configuration not stated),133%,72.8%,70%,102%,98.1%,113%,121%,117%,34.5%,
CCOC1Oc2ccccc2C(=O)/C1=N/c1nccs1 (configuration not stated),57.1%,36.3%,114%,99.1%,94.5%,97.7%,64.7%,87.9%,90.3%,
CCOC(=O)OCC(=O)[C@@]1(O)CC[C@H]2[C@@H]3CCC4=CC(=O)CC[C@]4(C)[C@H]3[C@@H](O)C[C@@]21C,109%,64.3%,94.5%,83.2%,104%,68.4%,112%,91%,123%,
C[C@H]1O[C@@H](O[C@H]2[C@@H](O)C[C@H](O[C@H]3[C@@H](O)C[C@H](O[C@H]4CC[C@]5(C)C6CC[C@]7(C)[C@@H](C8=CC(=O)OC8)CC[C@]7(O)C6CC[C@@H]5C4)O[C@@H]3C)O[C@@H]2C)C[C@H](O)[C@@H]1O (some centres not stated),-32.7% (active),-18.8% (active),-79.1% (active),-100% (active),-51.4% (active),-92.5% (active),-100% (active),-79.2% (active),-1.73% (active),
O=C1c2cc3c(cc2-c2c1c1ccc(Cl)cc1c(=O)n2CCCNCCO)OCO3,-43.8% (active),-30.5% (active),,-78.8% (active),-64.8% (active),-8.64% (active),-81.1% (active),-51.1% (active),-49.6% (active),-66.7% (active)
C/C(=C\CCc1ccoc1)CC/C=C(\C)CCCC1COC(=O)C1 (configuration not stated),100%,97.1%,,101%,87.6%,101%,105%,101%,97.5%,96.1%
Cc1nn(-c2ccccc2)c2nc(N)c(C3=NCCO3)nc12,104%,87.2%,95.9%,93.3%,,94.2%,114%,101%,82.2%,94.4%
CSc1nc2nc3c(nc2c(=O)n1C)C(=O)c1ccccc1C3=O,6.56% (active),-20.2% (active),,-91.7% (active),-53% (active),-22.2% (active),-63.8% (active),-4.99% (active),-21.6% (active),-53% (active)
CCNCCCn1c2c(c3ccc(F)cc3c1=O)C(=O)c1cc(OC)cnc1-2,-4.37% (active),-25.7% (active),,3.24% (active),-4.39% (active),-30.4% (active),-16.9% (active),-29.4% (active),14.9%,2.58% (active)
COc1c(Br)cc(C(c2cc(Br)c(OC)c(Br)c2)c2ccccc2C(=O)O)cc1Br,80.9%,88.7%,102%,99.1%,,106%,109%,98.8%,101%,95.7%
O=c1ncc(-c2ccc(C(F)(F)F)cc2)c(NC2CCCCCC2)[nH]1,69%,5% (active),,91.3%,53.5%,83.9%,-2.84% (active),102%,68.6%,51%
c1cc[n+](Cc2ccnc3ccccc23)cc1,24.1%,97.1%,99.6%,103%,,103%,118%,109%,109%,117%
Oc1c(Cl)cc(Cl)c(Cl)c1Cc1c(O)c(Cl)cc(Cl)c1Cl,63.9%,6.95% (active),,39.4%,29.5%,19.1%,10.8%,3.82% (active),-1.24% (active),25.1%
O=C(Nc1ccc(Cl)cc1)Nc1ccccc1CNc1nc(Nc2ccc(OCCN3CCCC3)cc2)ncc1Cl,1.33% (active),-24.2% (active),,105%,-47.4% (active),91.6%,-77.9% (active),-35.9% (active),96.4%,15.8%
Nc1c(C(=O)Nc2cccc(Cl)c2)sc2nc3c(cc12)C(O)CCC3 (configuration not stated),8.19% (active),6.38% (active),,51.2%,52.7%,35.4%,-33.4% (active),8.73% (active),24.5%,31.1%
Cc1ccc(-c2c3c(N)nc(-c4ccncc4)nc3nc3c2c(C)nn3-c2ccccc2)cc1,3.61% (active),62.5%,21.9%,65%,,-22.1% (active),73.6%,46.6%,32.7%,71.7%
O=C1Nc2ccc(Cl)cc2/C1=C/c1cccs1,99.4%,100%,,110%,35.9%,93.6%,87.8%,92.8%,96.2%,65.1%
FCc1ncc(-c2ccc(C(F)(F)F)cc2)c(NC2CCCCCC2)n1,-18% [100 µM] (active),4.24% [100 µM] (active),,32.7% [100 µM],27.2% [100 µM],46.1% [100 µM],-85% [100 µM] (active),18.4% [100 µM],41.4% [100 µM],27.2% [100 µM]
CCCCOP(=O)(OCCCC)C(C(=O)OCC)C(CC(=O)OCC)C(=O)OCC (configuration not stated),128%,109%,106%,100%,,105%,123%,113%,108%,112%
Cc1sc2nc(N3CCCCC3)[nH]c(=O)c2c1C,97%,106%,96.5%,108%,100%,92.3%,113%,96.5%,,
OCCCc1n(Cc2ccc3ccccc3c2)c2ccccc2[n+]1Cc1ccc2ccccc2c1,-30.9% (active),2.19% (active),15.2%,31%,22.3%,62.2%,0.774% (active),90.5%,,
Oc1c(N=Nc2nn[nH]n2)ccc2ccccc12,106%,89.3%,91%,97.3%,,97.7%,71.6%,96.2%,91%,78.5%
COc1cc(-c2nc3nc4sc(C)c(C)c4c(=O)n3[nH]2)cc(OC)c1OC,30.7%,74.3%,,96.4%,93.5%,92%,93.1%,70.8%,87.7%,66.6%
COc1cc(/C=C/c2cc(/C=C/c3ccc(O)c(OC)c3)n(C(=O)Cc3ccccc3)n2)ccc1O,4.44% (active),-34.2% (active),-17% (active),-18.7% (active),7.27% (active),,1.55% (active),21.7%,9.84% (active),11.4%
O=C1/C(=C/c2ccccc2O)C(=S)SN1Cc1ccco1,-9.87% (active),66.8%,,102%,105%,98.8%,111%,110%,104%,93.4%
N#Cc1ncc(-c2ccc(C(F)(F)F)cc2)c(NC2CCCCCC2)n1,52.6%,-5.45% (active),,38.8%,12.6%,73.6%,1.17% (active),69.8%,46.5%,32.5%
CCSc1nc(-c2ccco2)n2nc(-c3ccco3)cc2n1,93%,52.8%,,110%,65.9%,101%,105%,95.3%,96.2%,82.9%
NS(=O)(=O)N(c1cc(C(F)(F)F)cc(C(F)(F)F)c1)C1CCN(Cc2ccc(C(F)(F)F)cc2)CC1,-6.79% (active),31.7%,,38.6%,31.6%,4.55% (active),15%,58.2%,25.2%,21.7%
